Screening data (PubChem BioAssay)
Sampled rows, rich in hits. Any-hit rate of the full collection: about 3.8%.
Nrf2 block – Nrf2 pathway inhibition; A549 ARE-Fluc reporter, luciferase luminescence, 18-24 h; Potency, µM (titrated, usually from 46 µM), hits mostly inhibitors; hit rate 2.1% among 360,000; AID 504444; also: nearly all actives have a fitted effect of over 60% in size
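Reporter: ARE-Fluc in A549. Exposure: 18-24 h, 37 °C, 5% CO2, 5% FBS OPTI-MEM. Readouts: fluorescent cytotoxicity (CellTiter-Fluor), then luminescent Nrf2 signal after BugLite.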
A549 tox – counter-screen for Nrf2 inhibitors: cytotoxicity in A549 cells; A549 ARE-Fluc cells, CellTiter-Fluor viability, 18-24 h; Potency, µM (titrated, usually from 46 µM), actives largely listed as inhibitors; hit rate 0.16% among 390,000; AID 504648
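Cytotoxicity counterscreen: CellTiter-Fluor fluorescence was measured in A549 ARE_Fluc cells after 18-24 h of compound exposure in a concentration series. The subsequent BugLite luminescent read reports ARE-luciferase activity.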
HepG2 tox – kills HepG2 cells in TGF-b inhibitor counter-screen; HepG2 CAGA-GFP viability, ATP luminescence, 18 h; Potency, µM (highest dose often 46.1 µM), most hits filed as cytotoxic; hit rate 0.76% among 410,000; AID 588856
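HepG2 CAGA-GFP cells (1000/well, DMEM with 1% FBS) received compound, then TGF-beta at 500 pg/mL final, and were incubated 18 hours at 37 degrees C. Viability was read by CellTiter-Glo luminescence. Media-only wells were set as complete cell-killing and DMSO as no toxicity.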
ATXN2 expr inh – reduces ATXN2 reporter expression in HEK-293 cells; HEK-293 ATXN2-luciferase reporter, luminescence, 24 h; Potency, µM (series often up to 57 µM), hits mostly inhibitors; hit rate 0.72% among 360,000; also: nearly all actives have a fitted effect of over 55% in size
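ATXN2-luciferase reporter cells (luciferase flanked by upstream and downstream ATXN2 gene portions) were treated 24 h at 37 °C with compounds at up to 57 uM. SteadyGlo luminescence gave expression; GF-AFC fluorescence gave viability.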
ATXN viability – viability counter-screen for ATXN expression inhibitors; Potency, µM (highest dose often 56.7 µM), hits mostly cytotoxic; hit rate 0.49% among 400,000; S2 cells (HEK-293 line with an ATXN2-luciferase reporter) viability, CellTiter-Fluor protease fluorescence, 24 h; also: nearly all actives have a fitted effect of over 40% in size
TGFb SMAD3 inh – TGF-b pathway inhibition | HepG2 CAGA-GFP TGF-b/SMAD3 reporter, GFP fluorescence, 18 h; TGF-beta stimulated, 500 pg/mL final | Potency, µM (series often up to 46.1 µM), most hits filed as inhibitors | hit rate 1.2% among 410,000 | AID 588855; also: nearly all actives have a fitted effect of over 65% in size
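TGF-beta reporter screen: HEPG2 CAGA-GFP, 1% FBS, 500 pg/mL TGF-beta final, 18 h; per-cell GFP summed per well; curves fitted and categorized by class.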
Large screens that a line does not name were inactive. Calls follow the shape of the dose curve; as a rule, active = well fitted curve in the direction sought with a large enough effect; inconclusive = small, poorly fitted or top-dose-only effect, or another doubt; inactive = no such curve, though single readings can be large; an effect the other way counts as inactive or inconclusive.

Nc1[nH]n2c(=O)cc(-c3ccccc3)nc2c1N=Nc1ccc(S(N)(=O)=O)cc1	Nrf2 block inconclusive
CC(=O)c1c(C)n(-c2ccccc2)c2ccc(OCC(N)=O)cc12	none
CCCCN(CC)CCCNC(=O)c1cc2c(=O)n(CC)c3ccccc3c2s1	ATXN2 expr inh inconclusive, ATXN viability inconclusive, TGFb SMAD3 inh 12.6µM
CCc1[nH]nc2c1C(c1ccc(Br)s1)C(C#N)=C(N)O2 (stereo not drawn)	TGFb SMAD3 inh 11µM
CC(C)CC(N)c1csc(NC(=O)C(c2ccccc2)c2ccccc2)n1 (stereo not drawn)	HepG2 tox 12.6µM, ATXN2 expr inh inconclusive, ATXN viability inconclusive, TGFb SMAD3 inh inconclusive (no result: Nrf2 block, A549 tox)
COc1ccc(N2CC(c3nc(-c4ccccc4C)no3)CC2=O)cc1Cl (stereo not drawn)	none
COc1ccccc1NC(=O)N(Cc1ccco1)Cc1cc2cc(C)cc(C)c2[nH]c1=O	Nrf2 block 23µM, A549 tox inconclusive, ATXN viability inconclusive
CC(=O)Nc1ccc(S[C@@H](CCN2CC[C@H](C(C)(C)C)CCC2=O)c2ccccc2)cc1	Nrf2 block inconclusive, ATXN2 expr inh inconclusive, ATXN viability 32µM, TGFb SMAD3 inh inconclusive
Cc1ccc2oc(-c3cc(NC(=O)c4ncn[nH]4)ccc3O)nc2c1	Nrf2 block inconclusive
CC1(C(=O)NS(=O)(=O)c2ccc(Cl)cc2)CCN1C(=O)Cc1ccsc1 (stereo not drawn)	none (no result: Nrf2 block, A549 tox)
COc1ccc(C(=O)C2CCCN(Cc3cccn3-c3ccc(Cl)cn3)C2)c(OC)c1 (stereo not drawn)	TGFb SMAD3 inh inconclusive
Cc1ccc(CSc2ncc(Cl)c(C(=O)NCc3ccccc3)n2)cc1	none (no result: ATXN2 expr inh, ATXN viability)
NCCCNc1ccc([N+](=O)[O-])cc1C(F)(F)F	none
CC(=O)OC[C@@H]1CN(Cc2ccccc2)C[C@H](n2cnc3c(Nc4ccccc4)ncnc32)O1	HepG2 tox 16µM (no result: Nrf2 block, A549 tox)
O=C(Nc1cccc(C(F)(F)F)c1)C1Cc2c(-c3ccccc3Oc3ccccc3)ccnc2O1 (stereo not drawn)	ATXN2 expr inh inconclusive, TGFb SMAD3 inh inconclusive (no result: Nrf2 block, A549 tox)
C=CCNc1c(O)cc2c(O)c1C[C@@H](C)C[C@H](OC)[C@@H](O)[C@@H](C)C=C(C)[C@H](OC(N)=O)[C@@H](OC)C=CC=C(C)C(=O)N2	ATXN2 expr inh 0.77µM (no result: Nrf2 block, A549 tox, HepG2 tox, ATXN viability, TGFb SMAD3 inh)
O=C(NCc1cccs1)c1ccc(Cn2c(SCc3ccccc3)nc3cccnc32)cc1	Nrf2 block 26µM, A549 tox inconclusive, ATXN viability inconclusive
CS(=O)(=O)Nc1ccccc1C(=O)Nc1cccc(Cl)c1	Nrf2 block inconclusive, TGFb SMAD3 inh inconclusive
CC(C)CNC(=S)N1CCN(c2nc(-c3ccc(Cl)cc3)cs2)CC1	Nrf2 block 18µM, ATXN2 expr inh 16µM, ATXN viability inconclusive, TGFb SMAD3 inh inconclusive
O=c1c2ccccc2nc(SCc2nc3ccccc3s2)n1Cc1ccco1	Nrf2 block 4.61µM
Cc1nc2ccccc2n1CC(=O)NC(C)C1CC2CCC1C2 (stereo not drawn)	Nrf2 block 5.2µM
COc1ccc(NC(=O)C2CCC2)cc1S(=O)(=O)Nc1cc(C)ccc1Br	Nrf2 block 20.6µM, A549 tox inconclusive
Cc1ccc(NCC(=O)Nc2cccc(S(=O)(=O)N(C)C)c2)cc1S(=O)(=O)N1CCCCCC1	Nrf2 block 8.2µM, A549 tox inconclusive, ATXN viability inconclusive, TGFb SMAD3 inh inconclusive
CC1=C(C(=O)Nc2ccc(C)cc2C)C(C(C)C)n2nc(SCc3ccccc3Cl)nc2N1 (stereo not drawn)	none
COc1ccccc1OCC(=O)Nc1c(C(=O)c2ccc(F)cc2)oc2ccccc12	none
COC(=O)c1[nH]c2ccc(Cl)cc2c1NC(=O)CCN1CCN(C2CCCCC2)CC1	ATXN viability inconclusive
O=C(NNC(=S)NC(=O)c1cccnc1)c1ccc(Cl)cc1	Nrf2 block inconclusive (no result: A549 tox)
